# From PubChem BioAssay (EPA / NIEHS)
# Activity calls are given as the source filed them. How the source made its calls: active means hit-call score of the fitted dose curve at least 0.9, where 1 is the maximum; inactive means score below 0.9.
# Experiment: CCTE_Padilla_ZF_Score.General: CCTE's 144 Hour Post-fertilization zebrafish Assay Score for General Malformation, Padilla Lab (AID 2284411)
# Experimental: CCTE_Padilla_ZF_Phenotype_Score is a whole embryo, multiplexed assay using zebrafish ova exposed for 144 hours post fertilization on a 96-well plate.CCTE_Padilla_ZF_Score.General is one of one assay component(s) measured or calculated from the CCTE_Padilla_ZF_Phenotype_Score assay. It is designed to make measurements of zebrafish development as detected with brightfield microscopy of developing zebrafish embryos.Data from the assay component CCTE_Padilla_ZF_Score.General was analyzed into 1 assay endpoints. This assay endpoint, CCTE_Padilla_ZF_Score.General, was analyzed in the positive analysis fitting direction relative to DMSO as the negative control and baseline of activity. Using a type of viability reporter, gain-of-signal activity can be used to understand changes in developmentals as they relate to the whole embryo. To generalize the intended target to other relatable targets, this assay endpoint is annotated to the zebrafish development intended target family, where the subfamily is embryonic morphogenesis.
# Zebrafish husbandry: Wild type adult zebrafish (Danio rerio; undefined outbred stock obtained from Aquatic Research Organisms, Hampton, NH, 03842) were housed in an AAALAC-approved animal facility at 28C with a 14:10 h light: dark cycle (lights on at 08:30 h). Adult fish (2-3 females per male; density = 15-20 adults per tank) were kept in one of several 9-liter (L) flow-through colony tanks (Aquaneering Inc., San Diego, CA). All adults in a colony tank were placed in a 2 L (static) breeding tank (Aquatic Habitats, Apopka, FL) one hour prior to light onset. Typically, adults from two to three colony tanks were mated on the same day. Two hours after light onset the adults were returned to the colony tank. All embryos were gathered from each breeder tank, pooled, and placed in a 28C water bath for 2 h, followed by two washes with 0.06% bleach (v/v) in 10% Hanks' Balanced Salt Solution (13.7 mM NaCl 0.54 mM KCl, 25 uM Na2HPO4, 130 uM CaCl2 100 um MgSO4 and 420 um NaHCO3,), hereafter referred to as Hanks' solution, for 5 min in order to remove any residual bacteria or fungi. Immediately following washing, the embryos were examined, and healthy embryos were separated from dead or unfertilized eggs and moved into fresh Hanks'. Chemical exposures: Zebrafish embryos were exposed in 96-well plates. Between 6- and 8-hours post fertilization (hpf), healthy embryos (with chorions) were transferred, one embryo per well, into 96 well (0.5 mL) microtiter plates (Cell Culture-Treated, Flat-Bottom Microplate 96 well [Corning Costar, Kennebunk, ME; Cat 09-761-145]) filled with 200 uL of Hanks' solution. A random number generator was used to assign the order in which the rows of embryos were plated in 96 well plates each week. After plating, the embryos were dosed with 0.8 uL of the chemical dosing solution then immediately sealed with AlumaSeal II (Excel Scientific Inc, Victorville, CA) to prevent volatilization of the chemicals, and then placed in a leakproof secondary container. These containers were placed in an incubator maintained on a 14:10 h light: dark cycle at 26C for rearing. On 5 dpf, live larvae were gently moved out of the plate with test chemicals and into a new 96 well mesh plate (Millipore Corp., Bedford, MA) with just the Hanks' solution. Once within the mesh well plate, the animals were rinsed with 400 uL of fresh Hanks' three times, and then the plates were covered with a non-adhesive material (Microseal A, BioRad, Hercules, CA), plate lid added, and then plate sides wrapped in Parafilm (PM992, Bermis Company, Neenah, WI), and returned to the incubator. […]
Compound,outcome,AC50
C=C(C)C(=O)OCCOCCOCCOC(=O)C(=C)C,inactive,–
C[C@@H]1CCN(C(=O)[C@H](CCCN=C(N)N)NS(=O)(=O)c2cccc3c2NC[C@H](C)C3)[C@@H](C(=O)O)C1,inactive,–
FC(F)(F)COCC(F)(F)F,inactive,–
C=C(C)C(=O)OCCOCCOCCOCCOC(=O)C(=C)C,inactive,–
c1ccc(CCc2ccccc2)cc1,inactive,–
CCN(CC)C(=O)N(CC)CC,inactive,–
COc1ccc(CCN2CCC(Nc3nc4ccccc4n3Cc3ccc(F)cc3)CC2)cc1,–,0.439 µM (active)
CCCCCC(C=O)=Cc1ccccc1,inactive,–
C=Cc1ccncc1,–,22.6 µM (active)
CC1(C)C2=CCCC(C)(C)[C@]23CC[C@H]1C3,inactive,–
c1ccc(Oc2ccccc2)cc1,inactive,–
CN(c1nccc(=O)[nH]1)C1CCN(c2nc3ccccc3n2Cc2ccc(F)cc2)CC1,inactive,–
